In PubChem BioAssay (NCI) one finds growth inhibition data, which are given here for ten compounds.

Compounds without any hit were thinned out: in the full panel of roughly 79,000, 15% have a hit. A number with no mark means an inactive call. Calls of active or inactive are those of the source. Cut-off read from the data, not from the text of the source: active = growth inhibition above about 70%; inactive = the rest.

Assay [1] in a line: NCI Yeast Anticancer Drug Screen. Data for the rad50 strain (AID 155).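 Note: 0% = growth of vehicle-only cultures of the same strain.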 As to conditions: S. cerevisiae rad50 strain growth inhibition, stronger effect = higher value. The gist of the method: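 Genetically altered yeast (DNA repair pathway); compound treatment; growth inhibition vs vehicle ctrl.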
Assay [2] in a line: NCI Yeast Anticancer Drug Screen. Data for the mec2-1 strain (AID 157). Conditions: S. cerevisiae mec2-1 strain, stronger effect = higher value. The gist of the method:
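Growth inhibition is read against vehicle-treated controls after compound exposure of the mec2-1 yeast strain, which is defective in DNA damage repair or cell cycle control.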

A short description of assay [3]: NCI Yeast Anticancer Drug Screen. Data for the sgs1 mgt1 strain (AID 161).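 Note: 0% = growth of cultures given vehicle only.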 Conditions: S. cerevisiae sgs1 mgt1 strain, stronger effect = higher value. The procedure, abridged: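 Compounds are added to genetically altered yeast, and growth is compared with cultures given vehicle alone to give percent inhibition.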
Assay [4] can be described thus: NCI Yeast Anticancer Drug Screen. Data for the cln2 rad14 strain (AID 165).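 Note: 0% = growth equal to vehicle treated cultures.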 As to conditions: S. cerevisiae cln2 rad14 strain, stronger effect = higher value. The procedure, abridged:
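Growth inhibition, relative to vehicle-treated controls, is the read-out. The test organism is a yeast strain with defined genetic alterations, cln2 rad14.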

Assay [5] can be described thus: NCI Yeast Anticancer Drug Screen. Data for the bub3 strain (AID 167). Conditions: S. cerevisiae bub3 mutant strain, stronger effect = higher value. The procedure, abridged:
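Yeast carrying a defined mutation is treated with each compound, and growth is compared with that of vehicle-exposed cells to give inhibition.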

The nature of assay [6]: NCI Yeast Anticancer Drug Screen. Data for the mlh1 rad18 strain (AID 175). As to conditions: S. cerevisiae mlh1 rad18 strain growth inhibition, stronger effect = higher value. The gist of the method:
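Cells of a genetically altered yeast strain, deficient in DNA damage repair, were treated with compound. Their growth was then compared with that of vehicle-treated cultures to give inhibition.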

The mark [7] stands for this setting: at 5.0 µM (retest, dose inferred, filed as 0.5).
[8] abbreviates: at 50.0 µM (retest, dose inferred, filed as 5.0).

Consider `CCC[CH2][Sn]([CH2]CCC)([O]C(=O)C(OC(C)=O)c1ccccc1)[O]C(=O)C(OC(C)=O)c1ccccc1` (stereo not given), for which the growth inhibition is 52% in assay [1] (setting [7]); 98% (active) in assay [1] (setting [8]); 98.5% (active) in assay [1] (at 50.0 µM); 43% in assay [2] (setting [7]); 98% (active) in assay [2] (setting [8]); 97.8% (active) in assay [2] (at 50.0 µM). Further, the growth inhibition is 45% in assay [3] (setting [7]); 97% (active) in assay [3] (setting [8]); 98.5% (active) in assay [3] (at 50.0 µM); 31% in assay [4] (setting [7]); 97% (active) in assay [4] (setting [8]); 96.4% (active) in assay [4] (at 50.0 µM). Moreover, the growth inhibition in assay [5] (setting [7]) was 71% (active); in assay [5] (setting [8]), 97% (active); in assay [5] (at 50.0 µM) it was 98% (active); in assay [6] (setting [7]), 60%; in assay [6] (setting [8]) it was 98% (active); in assay [6] (at 50.0 µM) it was 98.5% (active).
For `CCCCCCCCCCCCCCNCc1ccccc1`, the growth inhibition was 99% (active) in assay [1] (setting [7]); 97% (active) in assay [1] (setting [8]); 98.8% (active) in assay [1] (at 50.0 µM); 99% (active) in assay [2] (setting [7]); 98% (active) in assay [2] (setting [8]); 98.5% (active) in assay [2] (at 50.0 µM). The growth inhibition was 99% (active) in assay [3] (setting [7]); 97% (active) in assay [3] (setting [8]); 98.2% (active) in assay [3] (at 50.0 µM); 99% (active) in assay [4] (setting [7]); 97% (active) in assay [4] (setting [8]); 97.5% (active) in assay [4] (at 50.0 µM). Moreover, the growth inhibition is 99% (active) in assay [5] (setting [7]); 97% (active) in assay [5] (setting [8]); 98.6% (active) in assay [5] (at 50.0 µM); 99% (active) in assay [6] (setting [7]); 97% (active) in assay [6] (setting [8]); 97.5% (active) in assay [6] (at 50.0 µM).
For the compound `C/C(CCSCc1ccccc1)=N/NC(N)=S`, the growth inhibition is 6% in assay [1] (setting [7]); 44% in assay [1] (setting [8]); 41.8% in assay [1] (at 50.0 µM); 4% in assay [2] (setting [7]); 65% in assay [2] (setting [8]); 55.9% in assay [2] (at 50.0 µM). For the same compound, the growth inhibition in assay [3] (setting [7]) was 6%; in assay [3] (setting [8]) it was 78% (active); in assay [3] (at 50.0 µM) it was 63.9%; in assay [4] (setting [7]), -5%; in assay [4] (setting [8]) it was 45%; in assay [4] (at 50.0 µM) it was 33.2%. Also, the growth inhibition was -1% in assay [5] (setting [7]); 65% in assay [5] (setting [8]); 54.1% in assay [5] (at 50.0 µM); 7% in assay [6] (setting [7]); 76% (active) in assay [6] (setting [8]); 66.7% in assay [6] (at 50.0 µM).
Turning to `c1ccc(CCc2c[nH]c3ccccc23)cc1`, the growth inhibition in assay [1] (setting [7]) is -7%; in assay [1] (setting [8]), -1%; in assay [1] (at 50.0 µM), 59.6%; in assay [2] (setting [7]), 0%; in assay [2] (setting [8]) it was 0%; in assay [2] (at 50.0 µM), 27.5%. The growth inhibition is -7% in assay [3] (setting [7]); 12% in assay [3] (setting [8]); 72.5% (active) in assay [3] (at 50.0 µM); -52% in assay [4] (setting [7]); -2% in assay [4] (setting [8]); 5.9% in assay [4] (at 50.0 µM). The growth inhibition in assay [5] (setting [7]) is -14%; in assay [5] (setting [8]), 41%; in assay [5] (at 50.0 µM), 87.5% (active); in assay [6] (setting [7]), -8%; in assay [6] (setting [8]), 43%; in assay [6] (at 50.0 µM), 49%.
Consider `COCCCNC(=S)N/N=C/c1cc(Cl)cc(Cl)c1O`, for which the growth inhibition was 21% in assay [1] (setting [7]); 75% (active) in assay [1] (setting [8]); 92.5% (active) in assay [1] (at 50.0 µM); 15% in assay [2] (setting [7]); 81% (active) in assay [2] (setting [8]); 89.3% (active) in assay [2] (at 50.0 µM). For the same compound, the growth inhibition in assay [3] (setting [7]) was 27%; in assay [3] (setting [8]) it was 94% (active); in assay [3] (at 50.0 µM) it was 93.6% (active); in assay [4] (setting [7]), 10%; in assay [4] (setting [8]) it was 77% (active); in assay [4] (at 50.0 µM), 48.7%. For the same compound, the growth inhibition in assay [5] (setting [7]) is 4%; in assay [5] (setting [8]) it was 83% (active); in assay [5] (at 50.0 µM) it was 80.7% (active); in assay [6] (setting [7]) it was 13%; in assay [6] (setting [8]), 93% (active); in assay [6] (at 50.0 µM) it was 85.2% (active).
On to `CC(NNC(=S)N(C)C1CCCCC1)c1cc2ccccc2cn1` (stereo not given), for which the growth inhibition is 48% in assay [1] (setting [7]); 92% (active) in assay [1] (setting [8]); 86.8% (active) in assay [1] (at 50.0 µM); 55% in assay [2] (setting [7]); 94% (active) in assay [2] (setting [8]); 75.3% (active) in assay [2] (at 50.0 µM). For the same compound, the growth inhibition in assay [3] (setting [7]) was 97% (active); in assay [3] (setting [8]), 94% (active); in assay [3] (at 50.0 µM), 85.5% (active); in assay [4] (setting [7]) it was 94% (active); in assay [4] (setting [8]) it was 92% (active); in assay [4] (at 50.0 µM) it was 79.8% (active). In addition, the growth inhibition in assay [5] (setting [7]) was 94% (active); in assay [5] (setting [8]), 95% (active); in assay [5] (at 50.0 µM), 84% (active); in assay [6] (setting [7]) it was 51%; in assay [6] (setting [8]), 93% (active); in assay [6] (at 50.0 µM), 83% (active).
On to `Nc1nc(N)c2cc(S(=O)c3ccc4ccccc4c3)ccc2n1` (stereo not given), for which the growth inhibition is 4% in assay [1] (setting [7]); 17% in assay [1] (setting [8]); 24.2% in assay [1] (at 50.0 µM); 29% in assay [2] (setting [7]); 64% in assay [2] (setting [8]); 79.2% (active) in assay [2] (at 50.0 µM). The growth inhibition in assay [3] (setting [7]) is 2%; in assay [3] (setting [8]), 9%; in assay [3] (at 50.0 µM) it was 19.5%; in assay [4] (setting [7]) it was -1%; in assay [4] (setting [8]) it was -18%; in assay [4] (at 50.0 µM), -42.4%. In addition, the growth inhibition in assay [5] (setting [7]) is -21%; in assay [5] (setting [8]), -19%; in assay [5] (at 50.0 µM), -13.9%; in assay [6] (setting [7]), -4%; in assay [6] (setting [8]), 3%; in assay [6] (at 50.0 µM), 13.5%.
On to `COc1ccc2nc3cc([N+](=O)[O-])ccc3c(NNc3ccc([N+](=O)[O-])cc3)c2c1`, for which the growth inhibition was 2% in assay [1] (setting [7]); 2% in assay [1] (setting [8]); 58% in assay [1] (at 50.0 µM); 2% in assay [2] (setting [7]); -4% in assay [2] (setting [8]); 36.9% in assay [2] (at 50.0 µM). Moreover, the growth inhibition in assay [3] (setting [7]) was 3%; in assay [3] (setting [8]), -4%; in assay [3] (at 50.0 µM), 65%; in assay [4] (setting [7]), -5%; in assay [4] (setting [8]), -15%; in assay [4] (at 50.0 µM), 30.9%. Also, the growth inhibition in assay [5] (setting [7]) was 2%; in assay [5] (setting [8]), -5%; in assay [5] (at 50.0 µM), 55.2%; in assay [6] (setting [7]), 5%; in assay [6] (setting [8]), 0%; in assay [6] (at 50.0 µM), 66.2%.
Consider `C[CH2][Ge]([CH2]C)([CH2]C)[O]C(=O)C([O][Ge]([CH2]C)([CH2]C)[CH2]C)c1ccccc1` (stereo not given), for which the growth inhibition was 15% in assay [1] (setting [7]); 15% in assay [1] (setting [8]); 91.2% (active) in assay [1] (at 50.0 µM); 6% in assay [2] (setting [7]); 6% in assay [2] (setting [8]); 93% (active) in assay [2] (at 50.0 µM). Also, the growth inhibition was 13% in assay [3] (setting [7]); 13% in assay [3] (setting [8]); 91.3% (active) in assay [3] (at 50.0 µM); 15% in assay [4] (setting [7]); 15% in assay [4] (setting [8]); 89.5% (active) in assay [4] (at 50.0 µM). Also, the growth inhibition in assay [5] (setting [7]) is 5%; in assay [5] (setting [8]), 5%; in assay [5] (at 50.0 µM), 90.6% (active); in assay [6] (setting [7]), 23%; in assay [6] (setting [8]) it was 23%; in assay [6] (at 50.0 µM), 89.5% (active).
For the compound `O=C1CCC(=O)c2c1c(O)c1ccncc1c2O`, the growth inhibition in assay [1] (setting [7]) was 18%; in assay [1] (setting [8]), 99% (active); in assay [1] (at 50.0 µM), 98.1% (active); in assay [2] (setting [7]) it was 26%; in assay [2] (setting [8]), 99% (active); in assay [2] (at 50.0 µM), 99.3% (active). In addition, the growth inhibition is 31% in assay [3] (setting [7]); 99% (active) in assay [3] (setting [8]); 99.2% (active) in assay [3] (at 50.0 µM); 11% in assay [4] (setting [7]); 99% (active) in assay [4] (setting [8]); 98.5% (active) in assay [4] (at 50.0 µM). Further, the growth inhibition in assay [5] (setting [7]) was 16%; in assay [5] (setting [8]), 99% (active); in assay [5] (at 50.0 µM) it was 99.2% (active); in assay [6] (setting [7]), 41%; in assay [6] (setting [8]) it was 99% (active); in assay [6] (at 50.0 µM) it was 99% (active).
